Source: PubChem (National Center for Advancing Translational Sciences (NCATS))
ATXN2 expr inh = Primary qHTS for Inhibitors of ATXN expression | Potency, µM (doses to about 57 µM), for the others: at the highest dose activity change, negative = inhibition, hits mostly inhibitors | HEK-293 ATXN2-luciferase reporter, luminescence, 24 h | 0.72% of 360,000 active | AID 1745845, 2022; note: potency is the fitted concentration of half-maximal effect; % is set by controls: 0 for no effect and ±100 for the full control effect; nearly all actives have a fitted effect of over 55% in size
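ATXN2-luciferase reporter cells (luciferase flanked by upstream and downstream ATXN2 gene portions) were treated 24 h at 37 °C with compounds at up to 57 uM. SteadyGlo luminescence gave expression; GF-AFC fluorescence gave viability.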
ATXN viability = Viability Counterscreen for Primary qHTS for Inhibitors of ATXN expression | AID 651635, 2014 | 0.49% of 400,000 active | S2 cells (HEK-293 line with an ATXN2-luciferase reporter) viability, CellTiter-Fluor protease fluorescence, 24 h | Potency, µM (top dose mostly 56.7 µM), actives largely listed as cytotoxic; note: potency is the fitted concentration of half-maximal effect; nearly all actives have a fitted effect of over 40% in size
USP1 inh = Inhibitors of USP1/UAF1: Primary Screen; 0.23% of 390,000 active; Potency, µM (titrated, usually from 57.1 µM), for inactives: top-dose activity change, negative = inhibition, most hits filed as inhibitors; AID 743255, 2014; recombinant USP1/UAF1, Ub-Rhodamine cleavage fluorescence; Ubiquitin carboxyl-terminal hydrolase 1 (Homo sapiens), O94782; note: potency is the fitted concentration of half-maximal effect; % is set by controls: 0 for no effect and ±100 for the full control effect; nearly all actives have a fitted effect of over 60% in size
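In this screen, compounds sit with the deubiquitinase complex (1nM) for 15 min at room temperature before Ub-Rho is added at 150nM final. Fluorescence rise is then followed for 6 reads every 60 seconds.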
IL-1B inflam inh = qHTS for Inhibitors of Inflammasome Signaling: IL-1-beta AlphaLISA Primary Screen; 4.7% of 360,000 active; activity change, % at 57.5 µM; THP-1 LPS/ATP IL-1B secretion, AlphaLISA, 16 h; stronger effect = lower value; in the data active = activity change below about -50%; inconclusive = mostly about -30% to -49%; note: % is set by controls: 0 for no effect and ±100 for the full control effect
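THP-1 cells pretreated 1 hr with compounds (up to 57.5 uM final), then stimulated with LPS (250 ng/mL final) plus ATP (1.25 mM final); secreted IL-1B measured by AlphaLISA after 16 hr, decreased signal indicating inhibition.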
USP2a block = qHTS Assay for Inhibitors of Ubiquitin-specific Protease USP2a Using CHOP2 as the Reporter | 0.01% of 330,000 active | AID 463254, 2010 | USP2 core, Ub-CHOP2 coupled fluorogenic reporter, 485/531 | Potency, µM (top dose mostly 38.3 µM), for inactives: at the highest dose activity change, negative = inhibition, usual class: inhibitors;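 note: potency is the fitted concentration of half-maximal effect; plate controls were DMSO wells for no effect and full inhibition by NEM control for full effect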
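Cell-free coupled assay: 10nM USP2 core preincubated 30min RT with compound in Tris-HCl pH 8.0/CaCl2/CHAPS buffer, then 25nM Ub-CHOP2 and 25nM reporter substrate; fluorescence (Ex 485/Em 531) read after 60min RT, normalized to NEM inhibition, concentration-response curves fitted.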
* = called active by the depositor; i = inactive; ? = inconclusive; . = not tested or not shown; [ ] = another dose, or the depositor's remark. The list is not random: actives were taken first. Their share in the collection is about 4.8%. Unless noted, calls come from the whole dose curve; as a rule, active = well fitted curve in the direction sought with a large enough effect; inconclusive = small, poorly fitted or top-dose-only effect, or another doubt; inactive = no such curve, though single readings can be large; an effect the other way counts as inactive or inconclusive.

SMILES	ATXN2 expr inh	ATXN viability	USP1 inh	IL-1B inflam inh	USP2a block
Cc1ccc2[nH]c(=O)c(CN(CCCN(C)C)C(=O)Nc3ccc(Cl)cc3)cc2c1	?	?	-13%	-54*	8%
O=C(N/N=C/c1sc(N2CCOCC2)nc1-c1ccccc1)c1ccccc1O	?	i	-8%	10	-13%
FC(F)(F)c1nnc2ccc(NCc3ccccc3)nn12	2%	i	-12%	13	-1%
O=C(CNc1cc(S(=O)(=O)N2CCCC2)ccc1OCC(F)(F)F)Nc1cc(Cl)cc(Cl)c1	.	.	.	.	0%
O=P(c1ccccc1)(c1ccccc1)c1nc(-c2ccccc2)oc1N1CCOCC1	-31%	i	-12%	-24	0%
c1cnc2cc3c(cc2n1)[C@@H]1CNC[C@H]3C1	.	i	.	.	.
CC1CC(C)CN(CCCNC(=O)Cn2ncc3c(=O)oc4ccccc4c32)C1 (centres undefined)	-23%	i	-13%	-4	0%
CC(C)CC(N)c1csc(Nc2ccc(C(=O)c3ccccc3)cc2)n1 (centres undefined)	?	?	.	-59*	.
CN1CCN(C(=O)C23CC4CC(C2)CC(c2ccccc2)(C4)C3)CC1	-26%	?	-4%	-53*	-1%
CCOC(=O)COc1ccc(F)cc1C(=O)c1ccn2nc(-c3ccc(Cl)cc3)cc2n1	2%	i	-16%	.	.
COc1ccc2[nH]c(CN3CCN(C(C)C)C(CCO)C3)c(C)c2c1 (centres undefined)	-15%	i	-20%	-2	3%
COc1ccc(CN2CCCC(c3nc(-c4ccncc4)ncc3-c3ccccc3)C2)cc1OC (centres undefined)	.	i	.	.	.
CCOC(=O)CN(C(=O)CSc1nnc2c(n1)[nH]c1ccc(OC)cc12)c1ccc(F)cc1	3%	i	-8%	-59*	3%
COc1ccc(/C=C2\SC(=S)N(C(C)C(=O)NC3C=CS(=O)(=O)C3)C2=O)cc1 (centres undefined)	24%	i	-31%	-61*	2%
CCC(C)NC(=O)CCC(=O)Nc1ccc2nc(N3CC(C)CC(C)C3)cc(C)c2c1 (centres undefined)	3%	i	-4%	-59*	7%
COc1cccc(NC(=O)Nc2ccccc2Br)c1	23%	i	-22%	-26	0%
O=[N+]([O-])c1cccc(/C=N\N2CCN(Cc3ccccc3Cl)CC2)c1	2%	i	-10%	-68*	6%
CC(Cn1cncn1)C(=O)N1CCN(S(=O)(=O)c2ccc(Cl)cc2)CC1 (centres undefined)	5%	?	-23%	-6	2%
O=C(CSc1ncnc2c1cnn2-c1ccccc1)NC1CCS(=O)(=O)C1 (centres undefined)	5%	?	-11%	-11	5%
O=C(c1nnsc1S(=O)c1ccc(Cl)cc1)N1CCOCC1 (centres undefined)	5%[11.3 µM]	.	-24%	-104*	0%
COc1cc(C)c(CN2C[C@H](Sc3ccccn3)C[C@H]2C(=O)N(C)C)cc1C	.	i	.	.	.
CC[n+]1c(/C=C/C=C/N(C(C)=O)c2ccccc2)sc2cc(OC)ccc21	20µM*	32µM*	28µM*	-117*	29%
O=C1C2C3C=CC(C4CC34)C2C(=O)N1/N=C/c1ccc(-c2ccc([N+](=O)[O-])cc2)o1 (centres undefined)	-20%	i	-1%	0	3%
COc1ccc(-n2ccc(=O)c3c2CCCC3=O)cc1	2%	i	-13%	18	3%
CCNc1nc(N)nc(-c2cc(Cl)ccc2O)n1	81%	i	-17%	-85*	2%
Cc1nc(-n2[nH]c3c(c2=O)CCCC3)[nH]c(=O)c1Cc1ccccc1	8.9µM*	18µM*	28µM*	-106*	8%
CC[C@]12c3[nH]c4ccccc4c3CCN1C(=O)C(CC(=O)NC/C=C(\C)CCC=C(C)C)C[C@@H]2C(=O)N1CCN(C(=O)c2ccco2)CC1 (some centres undefined)	0%	.	?	-53*	3%
COc1ccc(CCNCC(O)COc2ccc(OC)cc2C(C)(C)C)cc1 (centres undefined)	-37%	?	-22%	-97*	0%
Cc1ccccc1OCC(=O)Nc1sc2c(c1C#N)CC(C)(C)NC2(C)C	-22%	i	-18%	-10	0%
Cc1ccc2nc(C)cc(C(=O)OCC(=O)c3ccc(Cl)c([N+](=O)[O-])c3)c2c1	-12%	i	-10%	-68*	-3%
